Reference: PubChem BioAssay (NCATS)
Inconclusive results are not listed. Active and inactive are the calls of the source. Calls come from the whole dose curve; as a rule, active = well fitted cell-killing curve with a large enough effect; inconclusive = small, poorly fitted or top-dose-only effect, or effect the other way; inactive = flat fitted curve, though single readings scatter. Where a SMILES comes first, the peptide text is derived from it. The star is where a group is joined. PhAc = O=C(Cc1ccccc1)*

Tested on: HeLa
Assay: Primary qHTS to identify gynecologic anti-cancer compounds using libraries of approved drugs and bioactive compounds (AID 1345084); note: nearly all actives have a fitted effect of over 55% in size
Settings: Gynecologic cancer cell panel viability, ATPlite luminescence, 48 h; series mostly up to 57.5 µM; activity change, negative = cytotoxicity: at the top concentration
Method in brief: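 In this quantitative HTS, cell killing is estimated from loss of ATP-dependent luciferase light. Cells see five compound concentrations over a 48 h exposure.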
% is set by controls: 0 for no effect and ±100 for the full control effect.

| SMILES | activity change, negative = cytotoxicity |
| --- | --- |
| COC1CC(O[C@H]2CC[C@@]3(C)C(=CC[C@]4(O)C3[C@H](O)[C@@H](O)[C@]3(C)[C@@H]([C@H](C)O)CC[C@@]34O)C2)OC(C)C1OC1CC(OC)C(OC2CC(OC)C(OC3OC(C)C(OC4OC(CO)C(O)C(O)C4O)C(OC)C3O)C(C)O2)C(C)O1 (some centres undefined) | -0.017% [at 11.6 µM] (inactive) |
| C=C1CCC2[C@](C)(CO)CCC[C@@]2(C)[C@@H]1CCC1=CCOC1=O (some centres undefined) | 9.28% [at 38.5 µM] (inactive) |
| C=C1CCC[C@]2(C)CC[C@@](O)(C(=C)C(=O)O)C[C@@H]12 | -0.784% (inactive) |
| CC1CC(=O)[C@]2(O)C(C(=O)OCCc3ccc(O)cc3)=CO[C@@H](O[C@@H]3O[C@H](CO)[C@@H](O)[C@H](O)[C@H]3O)[C@H]12 (some centres undefined) | -0.647% [at 25.3 µM] (inactive) |
| COC(=O)C1=COC(O[C@@H]2O[C@H](CO)[C@@H](O)[C@H](O)[C@H]2O)[C@@H]2[C@@](C)(O)[C@@H](OC(=O)/C=C/c3ccccc3)C[C@]12O (some centres undefined) | 0.0369% [at 25.3 µM] (inactive) |
| CCC[C@H](N[C@@H](C)C(=O)N1[C@H](C(=O)O)C[C@@H]2CCCC[C@@H]21)C(=O)O | 4.69% (inactive) |
| CC1OC(OC2C(OC(=O)[C@]34CCC(C)(C)C[C@H]3C3=CCC5[C@@]6(C)CC[C@H](OC7OC(C(=O)O)C(O)C(O)C7O)C(C)(C)C6CC[C@@]5(C)[C@]3(C)CC4O)OC(CO)C2O)C(O)C(O)C1OC1OCC(O)C(O)C1O (some centres undefined) | 8.57% [at 11.6 µM] (inactive) |
| CCOC(=O)CNC(=O)[C@@H]1CCCN1C(=O)Cc1ccccc1 (PhAc-Pro-Gly-OEt) | 12.5% (inactive) |
| C/C(=C\CC[C@H](CO)[C@@H]1CC[C@]2(C)C3=C(CC[C@@]12C)[C@@]1(C)CCC(=O)C(C)(C)C1CC3)C(=O)O (some centres undefined) | 1.19% [at 25.3 µM] (inactive) |
| C=C1CCC2C(C)(C)CCC[C@]2(C)[C@H]1CC/C(C)=C/C(=O)O (some centres undefined) | -13.3% (inactive) |
| COCC1OC(OC(C)(C)C2CCC3(C)C=C(C4CCC5C4(C)CC(O)C4OC(C(C)(C)O)CCC45C)CCC3O2)C(NC(C)=O)C(O)C1O (centres undefined) | 12% [at 25.3 µM] (inactive) |
| C=C1CCC2[C@](C)(CCC[C@]2(C)C(=O)O)[C@H]1CC/C(C)=C/C(=O)OC (some centres undefined) | 2.95% [at 38.5 µM] (inactive) |
| COC(=O)c1c(CC=C(C)C)c(OC2OC(CO)C(O)C(O)C2O)c2ccccc2c1OC1OC(CO)C(O)C(O)C1O (centres undefined) | 6.74% [at 25.3 µM] (inactive) |
| O=C(Cc1ccccc1)OC[C@H]1O[C@H](O[C@H]2O[C@H](CO)[C@@H](O)[C@H](O)[C@H]2O)[C@H](O)[C@@H](O)[C@@H]1O | -0.707% [at 25.3 µM] (inactive) |
| CC1=C2C[C@H]3OC(=O)[C@H](O)[C@@]4(O)[C@@H](C)[C@@H](O)[C@H](O)C([C@@]2(C)[C@H](O)[C@@H](O)C1)[C@@]34C (some centres undefined) | -8.71% [at 38.5 µM] (inactive) |
| CC1CC(=O)C2=C(O1)OC1(C)CCC3C(C)(C)C4OC4C(=O)C3(C)C1C2 (centres undefined) | 10.8% [at 38.5 µM] (inactive) |
| COc1ccnc(CCc2nc3ncccc3[nH]2)c1 | 13.8% (inactive) |
| C/C(=C/CO)CC[C@H]1[C@]2(C)C[C@H](O)CC(C)(C)[C@H]2CC[C@]1(C)O | 0.978% [at 38.5 µM] (inactive) |
| COc1c2c(c(C)c3c1C(=O)OC3)OC1(C)CC(O)C34OC(O)(CCC3(C)C1C2)OC4(C)C (centres undefined) | -0.826% [at 25.3 µM] (inactive) |
| COC(=O)[C@]1(Cc2ccc(O)c(CC=C(C)C)c2)OC(=O)C(O)=C1c1ccc(O)cc1 | -0.44% [at 25.3 µM] (inactive) |

| SMILES | activity change, negative = cytotoxicity |
| --- | --- |
| COc1cnc(-c2ccc(Cn3c(CC(C)(C)C(=O)O)c(SC(C)(C)C)c4cc(OC[C@@H]5Cc6ccccc6N5C(C)=O)ccc43)cc2)nc1 | 1.5% [at 38.5 µM] (inactive) |
| CCC(C)C(=O)O[C@H]1C[C@](C)(O)[C@]23OC(C)(C)[C@H](C[C@H](OC(=O)c4ccccc4)[C@]2(COC(C)=O)[C@H]1OC(=O)C(C)CC)[C@H]3OC(C)=O (some centres undefined) | -6.72% [at 25.3 µM] (inactive) |
| CC1CC2(O)OC(=O)C3=C2C(CCC3)[C@@]12C[C@@H](c1ccoc1)OC2=O (some centres undefined) | -8.81% [at 38.5 µM] (inactive) |
| COc1cc(C(C)=O)ccc1O[C@@H]1O[C@H](CO)[C@@H](O)[C@H](O)[C@H]1O | -4.05% [at 38.5 µM] (inactive) |
| COC(=O)C1=COC(OC2OC(CO)C(O)C(O)C2O)C2C(C)C(OC(C)=O)C(OC(=O)c3ccccc3)C12 (centres undefined) | -13.6% [at 25.3 µM] (inactive) |
| COc1ccnc2[nH]cc(C(=O)C(=O)N3CCN(C(=O)c4ccccc4)CC3C)c12 (centres undefined) | 0.471% (inactive) |
| C[C@@H]1O[C@@H](O[C@H]2[C@H](O)[C@@H](O)[C@H](OC[C@H]3O[C@@H](OC(=O)[C@]45CCC(C)(C)C[C@H]4C4=CCC6[C@@]7(C)C[C@@H](O)[C@H](O)[C@@](C)(CO)C7[C@H](O)C[C@@]6(C)[C@]4(C)CC5)[C@H](O)[C@@H](O)[C@@H]3O)O[C@@H]2CO)[C@H](O)[C@H](O)[C@H]1O (some centres undefined) | 13.5% [at 11.6 µM] (inactive) |
| O=C(CC1CC(c2ccc(F)cc2F)=NO1)N1CCOCC1 (centres undefined) | 0.344% (inactive) |
| COC(=O)C1=CO[C@@H](O[C@@H]2O[C@H](CO)[C@@H](O)[C@H](O)[C@H]2O)[C@@H]2[C@@H](C(=O)O)CC[C@H]12 | -2.67% [at 25.3 µM] (inactive) |
| C[C@@H]1O[C@@H](OC2C(CO)OC(OCC3OC(OC(=O)[C@]45CCC(C)(C)CC4C4=CCC6[C@@]7(C)CC[C@@H](O)[C@](C)(C(=O)O)C7CC[C@@]6(C)[C@]4(C)CC5)C(O)C(O)C3O)C(O)C2O)[C@H](O)[C@H](O)[C@H]1O (some centres undefined) | 4.67% [at 11.6 µM] (inactive) |
| OC[C@H]1O[C@@H](OC[C@H]2O[C@@H](OCc3ccccc3)[C@H](O)[C@@H](O)[C@@H]2O)[C@H](O)[C@@H](O)[C@@H]1O | 1.54% [at 25.3 µM] (inactive) |
| COC1OC(O)C2(CCC3(O2)C(C)CC2OC(=O)C4(C)CCCC3(C)C24)C1O (centres undefined) | 0.191% [at 38.5 µM] (inactive) |
| C=C1C(OC(C)=O)C(=O)C2C(C)(C)C(O)CCC2(C)C1CC(OC(C)=O)/C(C)=C/COC(C)=O (centres undefined) | 2.95% [at 25.3 µM] (inactive) |
| C/C(=C\CO)CC/C=C(\C)C(=O)O[C@@H]1O[C@H](CO)[C@@H](O)[C@H](O)[C@H]1O | 0.461% [at 38.5 µM] (inactive) |
| CC(=O)c1c(C)cccc1O[C@@H]1O[C@H](CO)[C@@H](O)[C@H](O)[C@H]1O | 9.26% [at 38.5 µM] (inactive) |
| CC(=O)O[C@@H]1C=C2[C@H](CC[C@@]3(C)[C@@]2(O)CC[C@H]2Cc4c([nH]c5ccccc45)[C@@]23C)O[C@@H]1C(C)(C)O | 2.05% [at 25.3 µM] (inactive) |
| C=CC1(C)CC=C2C(CCC3C(C)(C(=O)O)CCCC23C)C1 (centres undefined) | -0.582% (inactive) |
| CC(C)c1ccc2c(c1)C(=O)CC1C(C)(C(=O)O)CCCC21C (centres undefined) | -1.28% [at 38.5 µM] (inactive) |
| CC(C)CC(=O)O[C@@H]1O[C@H](CO)[C@@H](O[C@H]2O[C@H](C)[C@@H](N[C@H]3C=C(CO)[C@@H](O[C@H]4O[C@H](CO)[C@@H](O[C@H]5O[C@H](CO)[C@@H](O[C@H]6O[C@H](CO)[C@@H](O)[C@H](O)[C@H]6O)[C@H](O)[C@H]5O)[C@H](O)[C@H]4O)[C@H](O)[C@H]3O)[C@H](O)[C@H]2O)[C@H](O)[C@H]1O | -0.344% [at 11.6 µM] (inactive) |
